Data taken from paper PMC7862700, “An all-to-all approach to the identification of sequence-specific readers for epigenetic DNA modifications on cytosine”.

Experiments:
Assay in all cases: DAPPL (digital affinity profiling via proximity ligation, sequencing); 10 mM Tris-HCl pH 7.5, 50 mM NaCl, 1 mM DTT, 4% glycerol, room temperature, 30 min; GST-TFs on glutathione beads, 16-mer random dsDNA library, 0.1% formaldehyde crosslink after washing; high values mean tight binding
Settings in all cases: protein: recombinant; tags: N-terminal GST; dsDNA, one strand shown
[1] = target: T1, FEV (Homo sapiens, UniProt Q99581 1-238)
T1 sequence: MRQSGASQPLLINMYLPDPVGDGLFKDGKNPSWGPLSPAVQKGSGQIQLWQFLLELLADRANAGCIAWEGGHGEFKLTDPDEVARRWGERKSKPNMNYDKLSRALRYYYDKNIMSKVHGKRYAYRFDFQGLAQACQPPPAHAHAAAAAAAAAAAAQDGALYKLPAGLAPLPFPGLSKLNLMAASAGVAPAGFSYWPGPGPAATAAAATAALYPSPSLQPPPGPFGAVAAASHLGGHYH
In short: (§1)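 After expression in yeast as GST fusions, human transcription factors were bound to glutathione beads, DNA-barcoded and mixed with a tag-only sample. The pools were incubated with 200 nmole of a 16-mer random double-stranded DNA library in Tris/NaCl/DTT/glycerol buffer (30 min, room temperature), washed and crosslinked with 0.1% formaldehyde. Proximity ligation with BsaI/T4 ligase ran for 1 h at 37 °C, before PCR amplification and sequencing on an Illumina NextSeq500. Binding signal is a hexamer's read frequency for a factor divided by its frequency for the tag-only sample.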

[2] = target: ETV5 (Homo sapiens, UniProt P41161 1-510)
ETV5, sequence (P41161 whole entry): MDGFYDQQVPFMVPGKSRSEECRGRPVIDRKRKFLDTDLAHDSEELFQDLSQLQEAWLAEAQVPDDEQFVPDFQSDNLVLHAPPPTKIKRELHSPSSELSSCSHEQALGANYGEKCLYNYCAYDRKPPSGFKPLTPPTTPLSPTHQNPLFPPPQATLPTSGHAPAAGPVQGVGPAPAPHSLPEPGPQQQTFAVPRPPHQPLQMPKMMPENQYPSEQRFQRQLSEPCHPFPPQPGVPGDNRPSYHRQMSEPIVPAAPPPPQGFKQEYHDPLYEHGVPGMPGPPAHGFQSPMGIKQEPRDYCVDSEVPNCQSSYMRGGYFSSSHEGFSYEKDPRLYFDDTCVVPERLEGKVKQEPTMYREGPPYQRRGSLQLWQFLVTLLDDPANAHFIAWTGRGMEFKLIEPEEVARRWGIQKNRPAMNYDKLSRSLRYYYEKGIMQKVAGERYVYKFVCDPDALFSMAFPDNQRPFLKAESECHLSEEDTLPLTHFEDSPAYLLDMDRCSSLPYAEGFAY
In short: as §1

[3] = target: T2, SPIC (Homo sapiens, UniProt Q8N5J4 1-248)
T2 sequence: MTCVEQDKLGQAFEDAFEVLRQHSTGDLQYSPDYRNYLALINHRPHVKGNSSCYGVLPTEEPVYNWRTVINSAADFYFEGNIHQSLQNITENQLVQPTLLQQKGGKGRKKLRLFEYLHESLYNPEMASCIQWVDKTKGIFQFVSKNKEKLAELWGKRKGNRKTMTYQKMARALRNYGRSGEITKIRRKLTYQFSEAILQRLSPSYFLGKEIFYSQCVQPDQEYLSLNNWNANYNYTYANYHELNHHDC
In short: as §1

[4] = target: ELF4 (Homo sapiens, UniProt Q99607 1-663)
ELF4, sequence (Q99607 whole entry): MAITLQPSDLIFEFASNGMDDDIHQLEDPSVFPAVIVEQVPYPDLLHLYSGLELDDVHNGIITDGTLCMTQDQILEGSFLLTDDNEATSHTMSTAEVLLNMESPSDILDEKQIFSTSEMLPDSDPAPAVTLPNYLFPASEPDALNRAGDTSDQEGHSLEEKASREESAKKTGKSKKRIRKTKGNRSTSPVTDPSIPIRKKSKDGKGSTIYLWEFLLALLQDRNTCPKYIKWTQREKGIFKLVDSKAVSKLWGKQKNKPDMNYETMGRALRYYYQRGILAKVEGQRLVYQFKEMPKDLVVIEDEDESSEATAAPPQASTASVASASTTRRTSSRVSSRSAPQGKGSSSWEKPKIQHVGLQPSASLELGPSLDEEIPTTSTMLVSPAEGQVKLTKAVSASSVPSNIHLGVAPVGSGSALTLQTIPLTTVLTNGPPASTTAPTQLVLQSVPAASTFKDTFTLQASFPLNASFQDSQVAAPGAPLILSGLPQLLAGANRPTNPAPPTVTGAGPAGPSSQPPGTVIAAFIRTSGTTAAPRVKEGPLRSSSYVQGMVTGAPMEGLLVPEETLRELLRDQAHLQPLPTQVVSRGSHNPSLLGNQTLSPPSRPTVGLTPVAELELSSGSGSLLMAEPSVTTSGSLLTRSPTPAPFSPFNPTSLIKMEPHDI
In short: as §1

[5] = target: T3, ELK4 (Homo sapiens, UniProt P28324-2 1-405)
T3 sequence: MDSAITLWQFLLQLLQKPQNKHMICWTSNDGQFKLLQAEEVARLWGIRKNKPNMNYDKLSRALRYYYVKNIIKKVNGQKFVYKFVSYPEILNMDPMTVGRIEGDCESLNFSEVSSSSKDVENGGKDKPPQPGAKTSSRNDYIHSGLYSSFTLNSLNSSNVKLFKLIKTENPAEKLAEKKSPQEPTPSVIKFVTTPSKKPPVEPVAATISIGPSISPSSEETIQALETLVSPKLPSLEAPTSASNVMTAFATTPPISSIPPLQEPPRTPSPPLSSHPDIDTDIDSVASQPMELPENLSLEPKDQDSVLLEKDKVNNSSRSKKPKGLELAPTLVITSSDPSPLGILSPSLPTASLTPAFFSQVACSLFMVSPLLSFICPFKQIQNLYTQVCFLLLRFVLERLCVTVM
In short: as §1

[6] = target: T4, ETV2 (Homo sapiens, UniProt O00321 1-342)
T4 sequence: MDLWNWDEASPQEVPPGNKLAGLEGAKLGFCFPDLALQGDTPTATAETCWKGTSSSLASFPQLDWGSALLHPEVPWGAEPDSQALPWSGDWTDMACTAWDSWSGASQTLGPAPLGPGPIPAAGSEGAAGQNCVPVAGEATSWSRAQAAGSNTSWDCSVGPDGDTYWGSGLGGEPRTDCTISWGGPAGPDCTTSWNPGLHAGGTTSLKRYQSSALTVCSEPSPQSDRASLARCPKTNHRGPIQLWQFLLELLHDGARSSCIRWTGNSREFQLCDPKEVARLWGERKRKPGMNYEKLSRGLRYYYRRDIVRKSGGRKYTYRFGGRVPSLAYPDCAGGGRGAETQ
In short: as §1

[7] = target: T5, ELF3 (Homo sapiens, UniProt P78545 1-371)
T5 sequence: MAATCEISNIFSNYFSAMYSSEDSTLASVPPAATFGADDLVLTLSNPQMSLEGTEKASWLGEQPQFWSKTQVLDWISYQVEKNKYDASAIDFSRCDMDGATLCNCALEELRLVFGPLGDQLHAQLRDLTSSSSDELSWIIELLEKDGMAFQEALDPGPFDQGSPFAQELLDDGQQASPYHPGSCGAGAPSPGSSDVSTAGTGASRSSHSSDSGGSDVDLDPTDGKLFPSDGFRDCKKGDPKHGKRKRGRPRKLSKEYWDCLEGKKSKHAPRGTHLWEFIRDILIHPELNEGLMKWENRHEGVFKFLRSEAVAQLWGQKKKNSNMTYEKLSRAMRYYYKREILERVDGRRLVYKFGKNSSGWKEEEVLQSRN
In short: as §1

[8] = target: ETV1 (Homo sapiens, UniProt P50549 1-477)
ETV1, sequence (P50549 whole entry): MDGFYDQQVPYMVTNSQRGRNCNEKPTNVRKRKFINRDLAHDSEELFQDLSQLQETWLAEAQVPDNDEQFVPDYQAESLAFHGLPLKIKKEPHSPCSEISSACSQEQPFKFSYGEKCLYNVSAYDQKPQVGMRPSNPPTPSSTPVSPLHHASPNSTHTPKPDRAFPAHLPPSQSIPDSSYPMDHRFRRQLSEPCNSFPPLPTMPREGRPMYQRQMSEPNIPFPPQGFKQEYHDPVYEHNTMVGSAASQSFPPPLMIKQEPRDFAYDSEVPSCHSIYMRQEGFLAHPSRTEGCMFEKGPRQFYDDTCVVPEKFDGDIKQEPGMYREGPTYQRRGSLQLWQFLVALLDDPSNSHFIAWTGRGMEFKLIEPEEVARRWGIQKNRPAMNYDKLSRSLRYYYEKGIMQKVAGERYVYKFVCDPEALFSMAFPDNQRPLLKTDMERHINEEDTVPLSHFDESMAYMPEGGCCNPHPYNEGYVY
In short: as §1

[9] = target: T6, ERF (Homo sapiens, UniProt P50548 1-548)
T6 sequence: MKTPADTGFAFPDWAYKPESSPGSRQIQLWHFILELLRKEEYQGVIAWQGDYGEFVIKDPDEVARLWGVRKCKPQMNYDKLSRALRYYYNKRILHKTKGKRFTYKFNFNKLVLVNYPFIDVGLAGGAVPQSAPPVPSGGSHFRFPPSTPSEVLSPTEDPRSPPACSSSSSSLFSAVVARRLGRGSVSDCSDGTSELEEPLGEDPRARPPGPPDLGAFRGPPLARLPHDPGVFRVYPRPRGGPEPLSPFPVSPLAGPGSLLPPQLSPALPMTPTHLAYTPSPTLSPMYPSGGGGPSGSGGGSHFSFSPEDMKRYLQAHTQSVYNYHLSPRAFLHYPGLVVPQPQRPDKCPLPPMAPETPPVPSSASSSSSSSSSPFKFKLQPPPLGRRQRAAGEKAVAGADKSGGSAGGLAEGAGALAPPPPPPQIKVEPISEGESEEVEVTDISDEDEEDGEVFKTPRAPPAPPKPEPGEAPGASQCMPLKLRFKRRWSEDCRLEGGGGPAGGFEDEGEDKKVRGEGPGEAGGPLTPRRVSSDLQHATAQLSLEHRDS
In short: as §1

[10] = target: T7, ETV3L (Homo sapiens, UniProt Q6ZN32 1-361)
T7 sequence: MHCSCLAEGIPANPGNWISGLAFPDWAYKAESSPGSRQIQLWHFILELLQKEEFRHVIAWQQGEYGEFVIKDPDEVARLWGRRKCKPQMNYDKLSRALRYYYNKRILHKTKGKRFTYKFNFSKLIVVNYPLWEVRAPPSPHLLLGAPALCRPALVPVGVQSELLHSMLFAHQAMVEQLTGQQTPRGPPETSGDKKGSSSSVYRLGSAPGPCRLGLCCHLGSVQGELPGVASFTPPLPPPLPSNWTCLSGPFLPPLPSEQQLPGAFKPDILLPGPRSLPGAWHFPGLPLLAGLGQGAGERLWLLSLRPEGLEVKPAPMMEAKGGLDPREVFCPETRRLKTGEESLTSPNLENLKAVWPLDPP
In short: as §1

[11] = target: T8, ETS2 (Homo sapiens, UniProt P15036 1-469)
T8 sequence: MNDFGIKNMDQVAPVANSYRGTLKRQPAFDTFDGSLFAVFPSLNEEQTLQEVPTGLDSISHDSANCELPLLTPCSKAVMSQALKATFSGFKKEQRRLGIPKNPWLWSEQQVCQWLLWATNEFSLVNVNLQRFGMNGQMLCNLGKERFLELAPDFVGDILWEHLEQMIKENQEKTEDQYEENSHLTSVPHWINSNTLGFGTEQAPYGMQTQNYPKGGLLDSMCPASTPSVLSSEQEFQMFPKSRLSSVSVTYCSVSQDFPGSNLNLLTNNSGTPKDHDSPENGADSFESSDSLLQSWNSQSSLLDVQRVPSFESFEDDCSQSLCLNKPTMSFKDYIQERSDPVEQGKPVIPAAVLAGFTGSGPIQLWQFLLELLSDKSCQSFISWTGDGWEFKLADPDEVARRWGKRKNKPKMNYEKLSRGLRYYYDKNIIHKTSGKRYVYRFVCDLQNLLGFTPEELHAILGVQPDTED
In short: as §1

[12] = target: T9, SPDEF (Homo sapiens, UniProt O95238 1-335)
T9 sequence: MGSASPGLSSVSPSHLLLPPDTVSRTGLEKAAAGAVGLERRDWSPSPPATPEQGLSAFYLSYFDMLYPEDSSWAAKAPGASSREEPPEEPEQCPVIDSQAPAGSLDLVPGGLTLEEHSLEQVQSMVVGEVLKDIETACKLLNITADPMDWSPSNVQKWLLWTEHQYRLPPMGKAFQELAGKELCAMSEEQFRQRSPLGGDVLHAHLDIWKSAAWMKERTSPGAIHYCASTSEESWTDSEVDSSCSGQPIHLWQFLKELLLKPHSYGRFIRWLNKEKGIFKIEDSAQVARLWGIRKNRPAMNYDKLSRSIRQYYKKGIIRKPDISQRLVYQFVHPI
In short: as §1

[13] = target: T10, ETV7 (Homo sapiens, UniProt Q9Y603 1-341)
T10 sequence: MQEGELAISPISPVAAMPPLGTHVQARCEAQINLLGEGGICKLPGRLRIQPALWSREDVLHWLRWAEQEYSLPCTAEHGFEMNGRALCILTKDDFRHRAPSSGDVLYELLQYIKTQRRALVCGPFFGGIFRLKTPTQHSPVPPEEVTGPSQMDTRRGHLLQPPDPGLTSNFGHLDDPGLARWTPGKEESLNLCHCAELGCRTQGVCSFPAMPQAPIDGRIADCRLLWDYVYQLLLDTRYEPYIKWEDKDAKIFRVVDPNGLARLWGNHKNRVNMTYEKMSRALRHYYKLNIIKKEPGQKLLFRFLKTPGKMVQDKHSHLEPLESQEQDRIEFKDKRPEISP
In short: as §1

[14] = target: T11, ELF5 (Homo sapiens, UniProt Q9UKW6-2 1-255)
T11 sequence: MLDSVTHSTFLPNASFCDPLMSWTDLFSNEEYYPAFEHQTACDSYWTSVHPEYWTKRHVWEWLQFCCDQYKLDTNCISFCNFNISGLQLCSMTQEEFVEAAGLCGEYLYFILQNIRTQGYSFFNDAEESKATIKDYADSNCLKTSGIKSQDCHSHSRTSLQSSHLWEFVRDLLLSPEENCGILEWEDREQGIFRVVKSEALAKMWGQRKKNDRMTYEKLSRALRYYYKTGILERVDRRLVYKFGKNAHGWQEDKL
In short: as §1

[15] = target: ETV6 (Homo sapiens, UniProt P41212 1-452)
ETV6, sequence (P41212 whole entry): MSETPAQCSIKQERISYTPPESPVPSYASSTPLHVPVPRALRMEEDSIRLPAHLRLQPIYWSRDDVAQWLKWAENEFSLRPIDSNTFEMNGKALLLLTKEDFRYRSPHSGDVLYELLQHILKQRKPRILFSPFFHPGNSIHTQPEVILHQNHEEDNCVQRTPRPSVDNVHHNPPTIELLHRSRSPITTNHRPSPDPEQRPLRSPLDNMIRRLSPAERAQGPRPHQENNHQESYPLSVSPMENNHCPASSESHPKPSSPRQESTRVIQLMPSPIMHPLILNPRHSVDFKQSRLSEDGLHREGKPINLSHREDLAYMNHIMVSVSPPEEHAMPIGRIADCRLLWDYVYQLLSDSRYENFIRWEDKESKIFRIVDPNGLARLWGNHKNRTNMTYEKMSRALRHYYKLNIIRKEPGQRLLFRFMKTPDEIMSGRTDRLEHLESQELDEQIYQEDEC
In short: as §1

[16] = target: T12, ETV3 (Homo sapiens, UniProt P41162-2 1-143)
T12 sequence: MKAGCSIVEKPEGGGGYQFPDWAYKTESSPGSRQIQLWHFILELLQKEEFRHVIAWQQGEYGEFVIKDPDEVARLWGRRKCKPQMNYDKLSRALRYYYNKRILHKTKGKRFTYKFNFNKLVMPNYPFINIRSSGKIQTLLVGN
In short: as §1

Sequence | binding signal [1] | binding signal [2] | binding signal [3] | binding signal [4] | binding signal [5] | binding signal [6] | binding signal [7] | binding signal [8] | binding signal [9] | binding signal [10] | binding signal [11] | binding signal [12] | binding signal [13] | binding signal [14] | binding signal [15] | binding signal [16]
CCCTGT | 1.04 fold enrichment (6-mer frequency, TF over GST control) | 1.11 fold enrichment (6-mer frequency, TF over GST control) | 1.2 fold enrichment (6-mer frequency, TF over GST control) | 1.11 fold enrichment (6-mer frequency, TF over GST control) | 1.25 fold enrichment (6-mer frequency, TF over GST control) | 1.03 fold enrichment (6-mer frequency, TF over GST control) | 1.08 fold enrichment (6-mer frequency, TF over GST control) | 1.06 fold enrichment (6-mer frequency, TF over GST control) | 1.19 fold enrichment (6-mer frequency, TF over GST control) | 1.06 fold enrichment (6-mer frequency, TF over GST control) | 1.06 fold enrichment (6-mer frequency, TF over GST control) | 1.02 fold enrichment (6-mer frequency, TF over GST control) | 1.03 fold enrichment (6-mer frequency, TF over GST control) | 1.08 fold enrichment (6-mer frequency, TF over GST control) | 1.06 fold enrichment (6-mer frequency, TF over GST control) | 
CATCCG | 2.77 fold enrichment (6-mer frequency, TF over GST control) | 2.19 fold enrichment (6-mer frequency, TF over GST control) | 2.11 fold enrichment (6-mer frequency, TF over GST control) | 1.82 fold enrichment (6-mer frequency, TF over GST control) | 1.71 fold enrichment (6-mer frequency, TF over GST control) | 2.11 fold enrichment (6-mer frequency, TF over GST control) | 1.9 fold enrichment (6-mer frequency, TF over GST control) | 2.19 fold enrichment (6-mer frequency, TF over GST control) | 1.86 fold enrichment (6-mer frequency, TF over GST control) | 2.11 fold enrichment (6-mer frequency, TF over GST control) | 2.16 fold enrichment (6-mer frequency, TF over GST control) | 3.63 fold enrichment (6-mer frequency, TF over GST control) | 1.96 fold enrichment (6-mer frequency, TF over GST control) | 2.53 fold enrichment (6-mer frequency, TF over GST control) | 2.03 fold enrichment (6-mer frequency, TF over GST control) | 2.43 fold enrichment (6-mer frequency, TF over GST control)
